Experimental data as given in PubChem BioAssay AID1159580 (chemical genetic matrix, 2015).
The campaign covered roughly 5,500 compounds. About 2,000 (36%) were called active. Inconclusive results (about 18%) are left out. Rule as the data show it: active = normalized growth mostly below about 0.91 (no sharp cut-off); inconclusive = no clear call, values can overlap the other calls; inactive = mostly above about 0.92. Some of the results follow.

Test: chemical genetic growth profiling, strain panel (AID 1159580);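 also: tested at 20 µM; growth read once vehicle control cultures reached saturation at 30 °C; 1 = growth at the plate median or of vehicle wells; lower values mean less growth of the strain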
Settings: S. cerevisiae deletion strains, growth OD
[1] = locus YAL021C, strain ccr4, active compounds read low
[2] = locus YAL026C, strain drs2, active compounds read low
[3] = locus YAL030W, strain snc1, active compounds read low
[4] = locus YBL061C, strain skt5, active compounds read low
[5] = locus YBR009C, strain hhf1, active compounds read low
[6] = locus YBR023C, strain chs3, active compounds read low
[7] = locus YBR171W, strain sec66, active compounds read low
[8] = locus YBR231C, strain swc5, active compounds read low
[9] = locus YBR279W, strain paf1, active compounds read low
[10] = locus YCL011C, strain gbp2, active compounds read low
[11] = locus YCL016C, strain dcc1, active compounds read low
[12] = locus YCL069W, strain vba3, active compounds read low
[13] = locus YCR088W, strain abp1, active compounds read low
[14] = locus YDL005C, strain med2, active compounds read low
[15] = locus YDL040C, strain nat1, active compounds read low
[16] = locus YDR001C, strain nth1, active compounds read low
[17] = locus YDR069C, strain doa4, active compounds read low
[18] = locus YDR137W, strain rgp1, active compounds read low
[19] = locus YDR159W, strain sac3, active compounds read low
[20] = locus YDR297W, strain sur2, active compounds read low
[21] = locus YDR334W, strain swr1, active compounds read low
[22] = locus YDR335W, strain msn5, active compounds read low
[23] = locus YDR392W, strain spt3, active compounds read low
[24] = locus YEL003W, strain gim4, active compounds read low
[25] = locus YEL037C, strain rad23, active compounds read low
[26] = locus YEL061C, strain CIN8 (second series), active compounds read low
[27] = locus YER015W, strain faa2, active compounds read low
[28] = locus YER016W, strain bim1, active compounds read low
[29] = locus YER111C, strain swi4, active compounds read low
[30] = locus YER155C, strain BEM2 (second series), active compounds read low
[31] = locus YFR010W, strain ubp6, active compounds read low
[32] = locus YGL167C, strain pmr1, active compounds read low
[33] = locus YGL173C, strain kem1, active compounds read low
[34] = locus YGL227W, strain vid30, active compounds read low
[35] = locus YGL240W, strain doc1, active compounds read low
[36] = locus YGL253W, strain hxk2, active compounds read low
[37] = locus YHR013C, strain ard1, active compounds read low
[38] = locus YHR027C, strain rpn1, active compounds read low
[39] = locus YHR030C, strain SLT2, active compounds read low
[40] = locus YHR079C, strain IRE1, active compounds read low
[41] = locus YHR142W, strain chs7, active compounds read low
[42] = locus YJL092W, strain hpr5, active compounds read low
[43] = locus YJL095W, strain BCK1 (second series), active compounds read low
[44] = locus YJL095W, strain BCK1, active compounds read low
[45] = locus YJL115W, strain asf1, active compounds read low
[46] = locus YJL129C, strain trk1, active compounds read low
[47] = locus YJL154C, strain vps35, active compounds read low
[48] = locus YJL164C, strain tpk1, active compounds read low
[49] = locus YJL166W, strain qcr8, active compounds read low
[50] = locus YJL187C, strain SWE1, active compounds read low
[51] = locus YJR066W, strain TOR1, active compounds read low
[52] = locus YKL160W, strain elf1, active compounds read low
[53] = locus YKR026C, strain gcn3, active compounds read low
[54] = locus YKR091W, strain srl3, active compounds read low
[55] = locus YLL001W, strain dnm1, active compounds read low
[56] = locus YLL026W, active compounds read low
[57] = locus YLL041C, strain sdh2, active compounds read low
[58] = locus YLR027C, strain aat2, active compounds read low
[59] = locus YLR221C, strain rsa3, active compounds read low
[60] = locus YLR258W, strain gsy2, active compounds read low
[61] = locus YLR262C, strain YPT6 (second series), active compounds read low
[62] = locus YLR320W, strain mms22, active compounds read low
[63] = locus YLR342W, strain FKS1, active compounds read low
[64] = locus YLR357W, strain rsc2, active compounds read low
[65] = locus YLR370C, strain arc18, active compounds read low
[66] = locus YLR384C, strain iki3, active compounds read low
[67] = locus YML120C, strain ndi1, active compounds read low
[68] = locus YMR058W, strain fet3, active compounds read low
[69] = locus YMR125W, strain sto1, active compounds read low
[70] = locus YMR129W, active compounds read low
[71] = locus YMR205C, strain PFK2, active compounds read low
[72] = locus YMR231W, strain pep5, active compounds read low
[73] = locus YNL071W, strain lat1, active compounds read low
[74] = locus YNL183C, strain NPR1, active compounds read low
[75] = locus YNL209W, strain ssb2, active compounds read low
[76] = locus YNL248C, strain rpa49, active compounds read low
[77] = locus YNL322C, strain KRE1 (second series), active compounds read low
[78] = locus YNR049C, strain mso1, active compounds read low
[79] = locus YOR001W, strain rrp6, active compounds read low
[80] = locus YOR070C, strain gyp1, active compounds read low
[81] = locus YOR080W, strain dia2, active compounds read low
[82] = locus YOR083W, strain WHI5, active compounds read low
[83] = locus YOR106W, strain vam3, active compounds read low
[84] = locus YOR231W, strain MKK1, active compounds read low
[85] = locus YOR265W, strain rbl2, active compounds read low
[86] = locus YOR270C, strain vph1, active compounds read low
[87] = locus YOR290C, strain snf2, active compounds read low
[88] = locus YPL051W, strain arl3, active compounds read low
[89] = locus YPL078C, strain atp4, active compounds read low
[90] = locus YPL106C, strain sse1, active compounds read low
[91] = locus YPL240C, strain hsp82, active compounds read low
[92] = locus YPL256C, strain CLN2, active compounds read low

Measured: normalized growth

NCCC1CCCC(CCN)N1 (stereo not drawn)
inactive: locus YAL013W, strain DEP1, active compounds read low 1.01 | locus YAL040C, strain CLN3, active compounds read low 1.01 | locus YCL061C, strain MRC1 (second series), active compounds read low 1.01 | locus YDR363W, strain ESC2, active compounds read low 1.01 | locus YER002W, strain NOP16, active compounds read low 0.995 | locus YGR078C, strain PAC10, active compounds read low 1.02 | locus YGR229C, strain SMI1, active compounds read low 1.01 | locus YJR075W, strain HOC1, active compounds read low 1.01 | locus YNL153C, strain GIM3, active compounds read low 1.01 | locus YNL175C, strain NOP13, active compounds read low 1 | locus YNL197C, strain WHI3, active compounds read low 1 | locus YNL224C, strain SQS1, active compounds read low 1 | locus YOR083W, strain WHI5 (second series), active compounds read low 1.01 | locus YPL055C, strain LGE1, active compounds read low 1.02 | locus YPL241C, strain CIN2, active compounds read low 1.01

COc1ccc2nc(S(=O)Cc3ncc(C)c(OC)c3C)[nH]c2c1 (stereo not drawn)
active: [1] 0.795 | [5] 0.907 | [9] 0.913 | [17] 0.812 | [23] 0.556 | [30] 0.812 | [37] 0.753 | [39] 0.791 | [44] 0.752 | [59] 0.904 | [61] 0.857 | [62] 0.765 | [73] 0.702 | [80] 0.897 | [83] 0.857 | [88] 0.846
inactive: [2] 1 | [3] 1.02 | [4] 1.01 | [6] 0.957 | [7] 1.02 | [8] 0.953 | [10] 1.01 | [11] 0.962 | locus YCL061C, strain MRC1, active compounds read low 1.01 | [12] 1.02 | [13] 1.02 | [14] 1.02 | [15] 1.02 | [16] 1.02 | [18] 0.907 | [19] 0.975 | locus YDR195W, strain ref2 1.02 | [20] 1.01 | [21] 1.01 | [22] 1 | [24] 1.01 | [25] 1.02 | [26] 1.02 | [27] 0.987 | [28] 1.02 | [29] 1.02 | [31] 0.999 | [32] 1.02 | [33] 1.01 | [34] 1.02 | [35] 0.934 | [36] 1.01 | [38] 1.01 | [40] 0.885 | [41] 1.01 | [42] 1.02 | [43] 1.02 | [45] 1.02 | [46] 0.994 | [47] 1.02 | [48] 0.942 | [49] 0.911 | [50] 0.998 | [51] 0.879 | [52] 0.941 | [53] 1.01 | [54] 1.02 | [55] 1.01 | [56] 0.983 | [57] 1.02 | [58] 0.948 | [60] 0.989 | [63] 1.01 | [64] 1 | [65] 1.02 | [66] 1.03 | [67] 0.975 | [68] 0.999 | [69] 1.01 | [70] 1.03 | [71] 0.915 | [72] 1.01 | [74] 0.86 | [75] 0.98 | [76] 1.02 | [77] 1.03 | [78] 1.02 | [79] 0.996 | [81] 1.01 | [82] 0.984 | [84] 1.04 | [85] 0.995 | [86] 0.994 | [87] 0.991 | [89] 0.989 | [90] 1 | [91] 1.01 | [92] 0.988

COc1ccnc(CS(=O)c2nc3ccc(OC(F)F)cc3[nH]2)c1OC (stereo not drawn)
inactive: [1] 0.993 | [2] 1.04 | [3] 1.02 | [4] 1.04 | [5] 0.991 | [6] 1.04 | [7] 1.03 | [8] 1.01 | [9] 1.04 | [10] 1.02 | [11] 1.03 | [12] 1.02 | [13] 1.03 | [14] 1.02 | [15] 1.03 | [16] 1.02 | [17] 1.02 | [18] 1.05 | [19] 0.94 | locus YDR195W, strain ref2 1.01 | [20] 1.02 | [21] 1.03 | [22] 1.05 | [23] 0.925 | [24] 1.02 | [25] 1.03 | [26] 1.02 | [27] 1.03 | [28] 1.04 | [29] 1.05 | [30] 0.917 | [31] 1.01 | [32] 1.02 | [33] 0.989 | [34] 1.03 | [35] 0.977 | [36] 1.05 | [37] 1.05 | [38] 0.989 | [39] 0.864 | [40] 0.946 | [41] 1.05 | [42] 1.01 | [43] 1.02 | [44] 0.89 | [45] 1.02 | [46] 1.03 | [47] 1.02 | [48] 1 | [49] 0.989 | [50] 1.01 | [51] 0.922 | [52] 1.03 | [53] 1.04 | [54] 1.03 | [55] 0.98 | [56] 1.02 | [57] 1.01 | [58] 1.01 | locus YLR113W, strain HOG1, active compounds read low 0.926 | [59] 0.982 | [60] 1.04 | [61] 1.01 | [62] 0.936 | [63] 1.02 | [64] 1 | [65] 1.03 | [66] 1.01 | [67] 1 | [68] 1.04 | [69] 1.02 | [70] 1.03 | [71] 1.01 | [72] 1.03 | [73] 1.02 | [74] 0.868 | [75] 1.02 | [76] 1.06 | [77] 1.05 | [78] 1.03 | [79] 1 | [80] 1.02 | [81] 1.04 | [82] 0.995 | [83] 1.02 | [84] 0.953 | [85] 1 | [86] 1.2 | [87] 1.06 | [88] 1 | [89] 1.04 | [90] 1.03 | [91] 1.03 | [92] 0.969
